Compound activity deposited in PubChem by several laboratories.
Sampled rows, rich in hits. Any-hit rate of the full collection: about 4.2%.
Wnt act – activators of Wnt/beta-catenin signaling. Wnt/beta-catenin reporter cell assay, activator, plate reader. 300,000 compounds, 1.2% hits. activation, % at 9.35 µM; in the data active means activation above about 30%, passing the limit was not always enough;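 further: 0% = neutral control wells and 100% = positive control wells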
hgDAF12 agonist – hgDAF-12 agonism, primary luciferase screen. HEK293 GAL4-hgDAF12 UAS-luciferase reporter, agonist luminescence; normalized to butyrate control. activation, % at 6.8 µM. 370,000 compounds, 1.8% hits. AID 687014;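 active means activation above a cutoff set at the mean of all screened compounds plus 3 SD, cut at about 10% in these data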;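 further: 0% = DMSO wells and 100% = sodium butyrate wells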
hcDAF12 agonist – activates DAF-12 receptor from parasite H. contortus; HEK293 hcDAF-12 lit1-tk-luc reporter, luminescence; 0% DMSO, 100% Δ7-dafachronic acid; activation, % at 6.8 µM; 370,000 compounds, 1.4% hits;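 active means activation above the mean of all tested compounds plus 3 SD, cut at about 5.5% in these data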;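 further: 100% = response to 3 µM Δ7-dafachronic acid high control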
DAX1 inh – inhibitors of DAX1 repression of SF-1 activated StAR promoter; 370,000 compounds, 1.1% hits; inhibition, % at 6.8 µM; AID 652010; HEK293T StAR-luciferase reporter, SF-1/DAX-1 repression relief;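 active means inhibition above the mean over all tested compounds plus 3 SD, cut at about 3.6% in these data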;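 further: 0% = DAX-1 cells with DMSO and 100% = cells lacking DAX-1 with DMSO; higher inhibition means more luminescence from relief of DAX-1 repression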
ssDAF12 agonist – activates DAF-12 receptor from parasite S. stercoralis; HEK293 ssDAF-12/GRIP1 lit1-tk-luc reporter, luminescence; % of 3 µM dafachronic acid response; activation, % at 6.8 µM; 370,000 compounds, 1% hits; AID 652126;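 active means activation above the mean over all tested compounds plus 3 SD, cut at about 0.9% in these data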;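 further: 0% = DMSO-only wells and 100% = 3 µM delta7-dafachronic acid wells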
esBAF inh – blocks esBAF chromatin remodeling in mouse ES cells; 350,000 compounds, 2% hits; Bmi1-luciferase knock-in reporter, 24 h; 100% = twice the neutral-well signal; reporter increase, % at 12.5 µM; in the data active means activation above about 40%;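 further: 0% = median of the plate's neutral control wells and 100% = double that signal; a rise in the Bmi1 reporter signal indicates esBAF inhibition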
Numbers without * were called inactive; nt = no result given.

SMILES	Wnt act	hgDAF12 agonist	hcDAF12 agonist	DAX1 inh	ssDAF12 agonist	esBAF inh
c1ccc(-c2nc3c4ccccc4ccn3c2Cc2ccsc2)cc1	nt	nt	nt	nt	nt	10
Clc1ccc2oc(-c3ccccc3)nc2c1	30	4	1	1	0	nt
O=C(NCCNc1ccccc1[N+](=O)[O-])c1cc(F)c(F)cc1Cl	3	5	2	1	0	36
Cc1cc(C)nc(N/N=C/c2cc3c(cc2[N+](=O)[O-])OCO3)n1	56*	0	0	1	-1	nt
C[C@H](CO)N1C[C@H](C)[C@H](CN(C)Cc2ccc(Cl)c(Cl)c2)Oc2ccc(NS(C)(=O)=O)cc2C1=O	nt	nt	nt	nt	nt	-3
COc1cc(C(=S)N2CCCC2)ccc1OCc1ccc(C)cc1	9	5	-1	0	-1	47*
COc1cccc(Nc2nc(-c3sc(N)nc3C)cs2)c1	3	0	2	0	-2	nt
CCCCOC(=O)NC1CCc2cc(OC)c(OC)c(OC)c2-c2ccc(SC)c(=O)cc21 (configuration not stated)	-23	-2	1	2	-1	nt
O=C(NC(=S)Nc1ccccc1)c1ccc(-c2ccccc2)cc1	19	2	5	1	-1	62*
C[C@H](CO)N1C[C@H](C)[C@H](CN(C)S(=O)(=O)c2ccc(Cl)cc2)Oc2c(NC(=O)c3nc4ccccc4s3)cccc2C1=O	nt	nt	nt	nt	nt	6
NC(=O)c1cc(-c2csc(-c3cccnc3)n2)ccc1O	10	5	2	0	-1	26
COc1cccc(CN2CCN(Cc3cc(OC)c(OC)c(OC)c3)CC2)c1OC	-2	2	4	0	1.3*	-3
C[C@@H]1CN([C@@H](C)CO)C(=O)c2cc(NS(=O)(=O)c3cn(C)cn3)ccc2O[C@@H]1CN(C)Cc1ccc(Cl)c(Cl)c1	nt	nt	nt	nt	nt	-4
Cn1c(SCC(=O)c2ccccc2)nnc1-c1cccnc1	5	2	0	0	-2	33
O=C(CNC(=O)c1ccccc1)OCC(=O)N1N=C(c2ccc(Cl)cc2)CC1c1ccco1 (configuration not stated)	41*	2	0	0	-1	nt
CC(=O)NC1(c2ccccc2)CCN(c2cc(C)nc(-c3ccccc3)n2)CC1	-2	-4	-3	-1	7.3*	2
C[C@H](CO)N1C[C@H](C)[C@H](CN(C)C(=O)Nc2ccc3c(c2)OCO3)Oc2ncc(C#CCN(C)C)cc2C1=O	nt	nt	nt	nt	nt	-2
C[C@H]1CN([C@@H](C)CO)C(=O)c2cccc(NC(=O)c3ccncc3)c2O[C@@H]1CN(C)C(=O)Nc1ccccc1	nt	nt	nt	nt	nt	0
COc1ccc(C(=O)Cn2cnc3ccccc3c2=O)c(OC)c1	10	6	3	3.6*	-1	15
COc1ccc(/C(O)=C2/C(=O)C(=O)N(c3ccccn3)C2c2ccc(C(C)C)cc2)cc1 (configuration not stated)	-3	13*	4	2	1	38
COc1ccc(NC(=O)Nc2ccccc2OC)cc1	16	6	0	1	0	48*
O=C(Nc1ccccc1Br)C(=O)N1CCCC1	nt	6	1	1	0	nt
Cc1ccc(S(=O)(=O)Nc2ccc3c(c2)C(=O)N([C@@H](C)CO)C[C@@H](C)[C@H](CN(C)C(=O)C2CCCCC2)OCCCC[C@@H](C)O3)cc1	nt	nt	nt	nt	nt	6
COc1ccc(Cc2c(-c3ccc(F)cc3)nc3ccc(Cl)cn23)c(C)c1	-1	8	4	3	0	44*
COc1cc(OC)cc(C(=O)NNC(=S)Nc2ccccc2OC)c1	nt	2	2	0	-2	nt
O=C(C[C@H]1C[C@@H]2c3cc(NC(=O)c4cccnc4)ccc3O[C@@H]2[C@@H](CO)O1)NC1CCCCC1	nt	nt	nt	nt	nt	-3
Cc1ccc2c(c1)c(-c1csc(N)n1)c(C)n2C	2	2	3	0	1.6*	-7
CN(C)c1ccc(N=Cc2nc(-c3ccccc3)oc2OC(=O)c2cccc(Cl)c2)cc1	nt	12*	1	3	-1	nt
C[C@@H]1CN([C@H](C)CO)C(=O)c2cc(NS(=O)(=O)c3cn(C)cn3)ccc2O[C@@H]1CN(C)C(=O)NC1CCCCC1	nt	nt	nt	nt	nt	2
